# Test results reported in the supplement of paper PMC10981050.
# Several values for one entry are separate records, joined by “and”; a condition that tells them apart may be missing. Identical values can stand only once. Counter-ions that a name gives are not always drawn.
# Assays:
# Assay in all cases: cell viability relative to vehicle control; higher = less cytotoxic
# Conditions in all cases: 10 µM
# K562 = system: K562
# In short: (§1)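 After removal of identity-inconsistent compounds, the Selleck bioactive, kinase and epigenetic probe libraries were screened on CRISPR-edited mutant clones and isogenic wild-type clones of four leukaemia lines. Plates were 384-well, each well holding 2000 cells in 50 µL medium and receiving a single 10 µM acoustically dispensed dose. CellTiter-Glo luminescence was read 48 h later, after the supernatant was taken off. Genedata Screener was used to express viability as percent of the on-plate vehicle control.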
# MARIMO = system: MARIMO
# In short: as §1
# MOLM14 = system: MOLM14
# In short: as §1
# OCI-AML2 = system: OCI-AML2
# In short: as §1
SMILES,cell viability (K562; SRSF2 genotype: SRSF2 P95H/wt),cell viability (K562; SRSF2 genotype: SRSF2 wt/wt) [%],cell viability (MARIMO; SRSF2 genotype: SRSF2 P95H/wt) [%],cell viability (MARIMO; SRSF2 genotype: SRSF2 wt/wt) [%],cell viability (MOLM14; SRSF2 genotype: SRSF2 P95H/wt) [%],cell viability (MOLM14; SRSF2 genotype: SRSF2 wt/wt) [%],cell viability (OCI-AML2; SRSF2 genotype: P95H/wt) [%],cell viability (OCI-AML2; SRSF2 genotype: wt/wt) [%]
COc1ccc(S(=O)(=O)Nc2cccnc2Nc2ccc(O)cc2)cc1,16.4% and 39.8%,36.7,7.19,9.01,16.8,5.56,9.51,11.2
"CC(=O)c1cc(O)ccc1O [2',5'-Dihydroxyacetophenone]",90.6% and 97.4%,97.7,94.6,87.5,103,97.6,94.7,101
O=P(O)(O)C(O)(Cc1cccnc1)P(=O)(O)O [Risedronate sodium],95.3% and 102%,91.4,88.9,102,91.8,101,93.7,98.3
Cc1cc(Nc2ncnc3ccc(NC4=NC(C)(C)CO4)cc23)ccc1Oc1ccn2ncnc2c1,87.4% and 89.8%,91.5,82.5,102,88.2,97.2,64.9,73.7
N#Cc1ccc2[nH]c(O)c(-c3ccc(CN4CCOCC4)cn3)c2c1,73.5% and 54.9%,78.4,81.4,97.9,71.2,93.3,98.7,123
Nc1cccc(-c2cc3c(Oc4cccc(O)c4)ncnc3[nH]2)c1,28.4% and 39.8%,27.7,84.4,94.5,37.8,35.5,53.4,53.3
Cc1noc(NS(=O)(=O)c2ccc(N)cc2)c1C [Sulfisoxazole],106% and 97.9%,107,98.5,104,97.6,103,98.5,104
Cc1cn([C@H]2C[C@H](N=[N+]=[N-])[C@@H](CO)O2)c(=O)[nH]c1=O [Zidovudine (Retrovir)],96.5% and 101%,101,102,113,95.5,105,101,105
COc1cc(C(=O)OCCCCNC(=N)N)cc(OC)c1O [Leonurine Hydrochloride],95.9% and 95.7%,101,98.8,95.4,98,102,101,98.6
COc1cc2c(c(O)c1OC)-c1c(cc(OC)c(OC)c1OC)C[C@@H](C)[C@@H](C)C2 [Schisanhenol],96.7% and 100%,97.1,100,107,90.3,96.8,91.7,102
CCOC(=O)c1c(CSc2ccccc2)n(C)c2cc(Br)c(O)c(CN(C)C)c12 [Arbidol HCl],50.6% and 70.1%,61.6,48,54.8,47.8,32.9,53.5,43.8
CNCc1ccc(-c2cc(-c3nc(-c4ccc(S(=O)(=O)C(C)C)cc4)cnc3N)on2)cc1,3.16% and 2.89%,1.89,0.36,0.32,0.28,0.34,0.39,0.9
Cc1ccc(-n2nc(C(C)(C)C)cc2NC(=O)Nc2ccc(OCCN3CCOCC3)c3ccccc23)cc1 [BIRB 796 (Doramapimod)],80.2% and 83.8%,92.3,81.8,104,81.4,88.1,93.7,101
Cc1ccc([C@@H]2O[C@H](CO)[C@@H](O)[C@H](O)[C@H]2O)cc1Cc1ccc(-c2ccc(F)cc2)s1 [Canagliflozin],93.4% and 99.1%,99.7,99,90.3,102,102,102,97.1
O=C(O)c1ccc2c(c1)C(=O)c1ccccc1C2=O [Anthraquinone-2-carboxylic Acid],100% and 101%,92.5,98,92,102,98.5,96.3,94.9
CS(=O)(=O)Nc1ccc([N+](=O)[O-])cc1Oc1ccccc1 [Nimesulide],105% and 109%,99.8,102,108,109,103,101,110
O=C1[C@H]2CCCC[C@H]2C(=O)N1CCCCN1CCN(c2nsc3ccccc23)CC1 [Perospirone hydrochloride],70.2% and 74%,73.6,71.2,82.3,78.7,82.5,73.7,75.8
S=C(NCc1ccc2c(c1)OCO2)N1CCN(c2ncnc3c2oc2ccccc23)CC1 [Amuvatinib (MP-470)],62.3% and 74.9%,64.2,50.3,41.5,68.2,76.4,28,42.5
O=C([O-])[O-].[Li+].[Li+] [Lithium carbonate],111% and 113%,108,99.6,112,105,108,117,96.9
CCOC(=O)[C@H](CCc1ccccc1)N[C@@H](C)C(=O)N1[C@H](C(=O)O)C[C@@H]2CCC[C@@H]21 [Ramipril (Altace)],86.6% and 88.3%,89.9,87.7,92.3,88.2,87.4,84.8,86.3
